Assay outcomes as filed in PubChem.
An excerpt weighted towards active compounds, which were near 10% of everything screened.
PNC assembly inh: High Content Assay for Compounds that inhibit the Assembly of the Perinucleolar Compartment. activity change (PNC), negative = inhibition, % at 10 µM. 140,000 compounds, 3.1% hits. AID 2417, 2010. PC3M PTB-GFP, PNC prevalence imaging, 16 h; stronger effect = lower value;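 active = readout at or below -70, meaning at least 70% loss of cells showing the perinucleolar compartment, a nuclear body marking cancer cells; inconclusive = readout between -30 and a set limit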;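 also: plate controls were DMSO wells for no effect and camptothecin positive control wells for full effect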
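Read-out is percentage of cells bearing a perinucleolar compartment, from automated 20x imaging of fixed, Hoechst-stained PC3M PTB-GFP cells. Cells were seeded 4 h, then exposed 16 h to compound (23 nl of library stock) in duplicate plates.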
KinaseGlo FLuc: Counterscreen for Luciferase (Kinase-Glo TM) Inhibition; Kinase-Glo luciferase, ATP luminescence, 8 min; 200,000 compounds, 0.28% hits; Potency, µM (titrated, usually from 38.3 µM), inactives show at the highest dose activity change, negative = inhibition, usual class: inhibitors; AID 1379, 2008; Luciferin 4-monooxygenase (Photuris pensylvanica), Q27757; active = well fitted inhibition curve with a large enough effect; inconclusive = small, poorly fitted or top-dose-only effect; also: potency is read from the fitted curve at half-maximal effect; nearly all actives have a fitted effect of over 60% in size
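Kinase-Glo luciferase light output from ATP and luciferin was measured with 10 uM ATP, within the enzyme's linear range. Buffer: 50 mM imidazole pH 7.2, 50 mM KCl, 7 mM MgCl2, 0.01% Tween 20, 0.05% BSA; luminescence read after 8 min at ambient temperature.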
Lamin A splicing: qHTS Assay for Modulators of Lamin A Splicing | HeLa LMNA splicing GFP/RFP minigene ratio, 48 h | Potency, µM (doses to about 46.1 µM), without a hit: at the top dose ratio change, negative = inhibition, most hits filed as inhibitors | 200,000 compounds, 0.01% hits | AID 1487, 2009; active = well fitted inhibition curve with a large enough effect in the signal ratio, with a control signal flat, not every such curve was filed as active; inconclusive = small, poorly fitted or top-dose-only effect, or effect the other way, or a change in a side signal; the % refers to the signal ratio; also: potency is read from the fitted curve at half-maximal effect
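Read-out is the ratio of GFP to DsRed2 object intensity, acquired by 488 nm laser-scanning cytometry on HeLa lamin A-EGFP minigene reporter cells. Compound incubation 48 hrs at 37 °C in Opti-MEM with 2% FBS; DMSO 0.5% final.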
ALDH1A1 block: qHTS Assay for Inhibitors of Aldehyde Dehydrogenase 1 (ALDH1A1); Aldehyde dehydrogenase 1A1 (Homo sapiens), P00352; Purified ALDH1A1, NADH fluorescence, propionaldehyde substrate; Potency, µM (highest dose often 75.3 µM), without a hit: at the highest dose activity, negative = inhibition, actives largely listed as inhibitors; 220,000 compounds, 7.3% hits; AID 1030, 2008;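 also: potency is read from the fitted curve at half-maximal effect; plate controls were no enzyme wells and a reference inhibitor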
HPGD block: qHTS Assay for Inhibitors of HPGD (15-Hydroxyprostaglandin Dehydrogenase); 150,000 compounds, 4.3% hits; 15-hydroxyprostaglandin dehydrogenase [NAD(+)] (Homo sapiens), P15428; purified HPGD, NADH fluorescence kinetic, PGE2 substrate; Potency, µM, without a hit: at the top dose activity change, negative = inhibition, actives largely listed as inhibitors; AID 894, 2007; also: potency is read from the fitted curve at half-maximal effect
Target sequence (P15428 whole entry, looked up): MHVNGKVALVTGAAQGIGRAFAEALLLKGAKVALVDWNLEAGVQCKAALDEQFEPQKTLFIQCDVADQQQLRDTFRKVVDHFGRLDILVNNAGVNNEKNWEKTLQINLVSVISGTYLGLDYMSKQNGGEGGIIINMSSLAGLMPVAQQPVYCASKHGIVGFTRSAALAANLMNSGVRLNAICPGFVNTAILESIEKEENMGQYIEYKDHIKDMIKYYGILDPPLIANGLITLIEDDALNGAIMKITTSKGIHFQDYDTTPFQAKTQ
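NADH formation kinetics: reaction with 30 uM PGE2 and 1 mM NAD+ (final), 20 nM enzyme, Tris-HCl pH 8 with Tween 20, after 15 min compound preincubation at room temperature. Fluorescence change, last versus first of five reads.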
IMPase cell inh: qHTS Assay for Identifying the Cell-Membrane Permeable IMPase Inhibitors. Inositol monophosphatase 1 (Rattus norvegicus), P97697. CHO-M1 cells, IP1 accumulation, HTRF TR-FRET ratio. inhibition (IP1 accumulation), % at 46.1 µM. 120,000 tested, under 10 active. AID 901, 2007; active = well fitted curve in the direction sought with a large enough effect in the signal ratio, not every such curve was filed as active; inconclusive = small, poorly fitted or top-dose-only effect, or a change in a side signal; inactive = no such curve, though single readings can be large or run the other way; the % refers to the signal ratio;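 also: cells stimulated with carbachol in lithium chloride buffer; plate controls were DMSO basal wells for no effect and reference inhibitor wells for full effect; higher means more IMPase inhibition seen as more IP1 and lower FRET ratio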
Target sequence (P97697 whole entry, looked up): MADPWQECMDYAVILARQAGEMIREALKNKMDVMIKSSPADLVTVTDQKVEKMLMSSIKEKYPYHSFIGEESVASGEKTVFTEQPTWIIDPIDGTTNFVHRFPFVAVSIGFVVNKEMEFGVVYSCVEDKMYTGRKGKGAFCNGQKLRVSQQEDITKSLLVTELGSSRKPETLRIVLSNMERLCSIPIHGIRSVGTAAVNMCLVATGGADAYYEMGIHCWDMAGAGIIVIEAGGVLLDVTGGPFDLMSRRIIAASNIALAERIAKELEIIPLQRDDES
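CHO-M1, 2000 cells/well, cultured 16–30 h; cpd up to 46 uM; carbachol (50 uM solution, stimulation buffer w/ 50 mM LiCl, pH 7.4), 30 min 37C; IP-One TR-FRET, 10 min RT; Ex 320/Em 665, 620; Hill-fit AC50.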
Starred values were filed as active, the others as inactive; ? = inconclusive; / = no result shown; [ ] = dose if it differs, or a comment. Unless noted, calls follow the shape of the dose curve; as a rule, active = well fitted inhibition curve with a large enough effect (not every such curve was filed as active); inconclusive = small, poorly fitted or top-dose-only effect, or another doubt; inactive = no such curve, though single readings can be large or run the other way. Unless noted, % is scaled to controls: 0 for no effect and ±100 for the full control effect.

SMILES	PNC assembly inh	KinaseGlo FLuc	Lamin A splicing	ALDH1A1 block	HPGD block	IMPase cell inh
O=C(NS(=O)(=O)c1ccc(F)cc1)O[C@@H]1C(=O)c2cc(Br)ccc2O[C@H]1c1ccc2c(c1)OCO2	/	0%	/	?	-9%	/
COc1cccc(CNc2cccc3cccnc23)c1O	-94*	-3%	8%	?	32µM*	4
O=C(CSc1ncc(CO)n1Cc1ccccc1)Nc1ccc(C(F)(F)F)cc1	/	/	-9%[46 µM]	/	/	/
O=C(Nc1ccccc1)N1CCC2(CC1)CCN(C(=O)c1ccncc1)CC2	/	-4%	/	3%	-2%	/
O=C1CC(SCCO)C(=O)N1c1ccc(Oc2ccccc2)cc1 (stereo not given)	?	2%	-7%	14µM*	-15%	-12
N=C1/C(=C\c2ccc(SCc3ccco3)o2)C(=O)N=C2SC=NN12	67	-7%	8%	7.9µM*	25µM*	9
CCOC(=O)CSc1nnc(-c2ccoc2C)n1-c1ccc(C)cc1	-100*	2%	-4%	4%	-11%	3
Cc1nc2ccc(S(=O)(=O)N(CC(=O)Nc3cccc(F)c3)Cc3ccccc3)cc2s1	/	/	3%[46 µM]	/	/	/
CCOC(=O)N1CCN(CCC(=O)Nc2ccc(OC(F)(F)F)cc2)CC1	-28	-2%	?	?	2%	6
CCN(CC)S(=O)(=O)c1ccc(N2CCOCC2)c(NC(=O)COc2ccccc2)c1	/	-3%	-15%[46 µM]	0.22µM*	/	/
CCCN1CCc2c(sc(NC(=S)NC(=O)c3ccccc3)c2C#N)C1	/	-2%	?	7.9µM*	/	/
CC1CC(=O)C2=C(C1)Nc1ccccc1SC2c1ccc(F)cc1 (stereo not given)	-85*	0%	?	6%	-7%	/
Nc1nnc(SCC(=O)c2cccc([N+](=O)[O-])c2)s1	/	1%	/	?	/	/
FC(F)(F)c1cccc(NC(=S)NNC(=S)Nc2cccc(C(F)(F)F)c2)c1	/	/	/	1.6µM*	/	/
COc1ccc(C(=O)NC(=S)NCc2ccc(-c3nc4ccccc4o3)cc2)cc1OC	-25	-1%	15%	5µM*	-21%	7
CC(C)c1ccc(S(=O)(=O)N2CCN(C(C)C(=O)Nc3ccccc3-c3ccccc3)CC2)cc1 (stereo not given)	23	-4%	3%	2.8µM*	-7%	/
Nc1ccc(C(=O)O)c(O)c1 (tested in a mixture with another compound)	/	-7%	/	/	-24%	/
Cc1ccc(CSc2nnc(-c3ccco3)o2)cc1	?	-3%	19%	-8%	25µM*	-6
Cc1oc(-c2ccccc2)nc1CSc1nc2c(c(=O)[nH]1)CCC2	?	-3%	9%	7%	4.5µM*	/
COc1ccc(Nc2cc(=O)n(C3CCCCC3)c(=O)[nH]2)c(OC)c1	81	-9%	8%	7.1µM*	-3%	-4
S=C(Nc1cccc(Br)c1)c1ccccc1	?	-36%	?	3%	13µM*	/
COCc1nnc(NC(=O)CSc2ccccc2)s1	28	-6%	3%	3%	-4%	-1
CC(C)(C[C@@]1(C)NC(=O)NC1=O)OCc1ccccc1	/	-1%[7.66 µM]	/	2%[13.5 µM]	-4%	/
CC(=O)N1N=C(c2ccco2)CC1c1ccc(C)cc1 (stereo not given)	17	0%	6%	?	-8%	/
Cc1ccc(NS(=O)(=O)c2ccc(OCC(=O)NCc3ccco3)cc2)cc1	25	-8%	-3%	-11%	1%	3
Cn1cccc1C(=O)C(=O)Nc1ccc(Cl)cc1	24	?	8%[0.0737 µM]	3%	-6%	5
C[C@@H]1O[C@@H](O)[C@@H](O)[C@H](O)[C@H]1O	/	-2%[7.66 µM]	/	30%[13.5 µM]	-3%	/
